The source of these data is PubChem BioAssay (NCI).

The nature of experiment [1]: NCI Yeast Anticancer Drug Screen. Data for the rad50 strain (AID 155).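 Note: 0% = growth of vehicle-only cultures of the same strain.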 As to conditions: S. cerevisiae rad50 strain growth inhibition, active compounds read high. In a few lines:
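Genetically altered yeast (DNA repair pathway); compound treatment; growth inhibition vs vehicle ctrl.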

Experiment [2] in a line: NCI Yeast Anticancer Drug Screen. Data for the mec2-1 strain (AID 157). The conditions noted are these: S. cerevisiae mec2-1 strain, active compounds read high. In a few lines:
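Vehicle-treated cultures served as reference for growth inhibition of compound-exposed mec2-1 yeast.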

Experiment [3] in a line: NCI Yeast Anticancer Drug Screen. Data for the sgs1 mgt1 strain (AID 161).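 Note: 0% = growth of cultures given vehicle only.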 The conditions noted are these: S. cerevisiae sgs1 mgt1 strain, active compounds read high. In a few lines:
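Mutant yeast exposed to compound; growth scored against vehicle-only wells.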

Experiment [4] in a line: NCI Yeast Anticancer Drug Screen. Data for the cln2 rad14 strain (AID 165).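 Note: 0% = growth equal to vehicle treated cultures.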 The conditions noted are these: S. cerevisiae cln2 rad14 strain, active compounds read high. In a few lines:
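Each compound was tested on cln2 rad14 yeast. Inhibition of growth was calculated against vehicle-exposed controls.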

Experiment [5] in a line: NCI Yeast Anticancer Drug Screen. Data for the bub3 strain (AID 167). The conditions noted are these: S. cerevisiae bub3 mutant strain, active compounds read high. In a few lines: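 Yeast carrying a defined mutation is treated with each compound, and growth is compared with that of vehicle-exposed cells to give inhibition.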
A short description of experiment [6]: NCI Yeast Anticancer Drug Screen. Data for the mlh1 rad18 strain (AID 175). As to conditions: S. cerevisiae mlh1 rad18 strain growth inhibition, active compounds read high. The method, boiled down:
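Vehicle-treated cultures served as the reference for growth inhibition in a yeast strain carrying DNA damage repair alterations exposed to each compound.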

Where [7] appears, read: at 5.0 µM (retest, dose inferred, filed as 0.5).
Where [8] appears, read: at 50.0 µM (retest, dose inferred, filed as 5.0).

Compounds without any hit were thinned out: in the full panel of roughly 79,000, 15% have a hit. Unmarked numbers belong to inactive results. The source made the active and inactive calls. Cut-off read from the data, not from the text of the source: active = growth inhibition above about 70%; inactive = the rest.

`O=[n+]1c2ccccc2n([O-])c2cc(Cl)ccc21`: the growth inhibition was 95% (active) in experiment [1] (setting [7]); 99% (active) in experiment [1] (setting [8]); 98.7% (active) in experiment [1] (at 50.0 µM); 86% (active) in experiment [2] (setting [7]); 100% (active) in experiment [2] (setting [8]); 99.4% (active) in experiment [2] (at 50.0 µM). Also, the growth inhibition is 77% (active) in experiment [3] (setting [7]); 99% (active) in experiment [3] (setting [8]); 99.1% (active) in experiment [3] (at 50.0 µM); 48% in experiment [4] (setting [7]); 99% (active) in experiment [4] (setting [8]); 96.7% (active) in experiment [4] (at 50.0 µM). Further, the growth inhibition is 95% (active) in experiment [5] (setting [7]); 100% (active) in experiment [5] (setting [8]); 98.5% (active) in experiment [5] (at 50.0 µM); 94% (active) in experiment [6] (setting [7]); 99% (active) in experiment [6] (setting [8]); 99.1% (active) in experiment [6] (at 50.0 µM).

For the compound `O=C/C=C/c1ccc([N+](=O)[O-])cc1`, the growth inhibition in experiment [1] (setting [7]) is 24%; in experiment [1] (setting [8]), 98% (active); in experiment [1] (at 50.0 µM), 80.4% (active); in experiment [2] (setting [7]), 49%; in experiment [2] (setting [8]), 100% (active); in experiment [2] (at 50.0 µM) it was 83.5% (active). In addition, the growth inhibition in experiment [3] (setting [7]) is 18%; in experiment [3] (setting [8]), 98% (active); in experiment [3] (at 50.0 µM), 95.5% (active); in experiment [4] (setting [7]), 8%; in experiment [4] (setting [8]), 98% (active); in experiment [4] (at 50.0 µM), 46.7%. Further, the growth inhibition in experiment [5] (setting [7]) is 17%; in experiment [5] (setting [8]), 99% (active); in experiment [5] (at 50.0 µM) it was 95.3% (active); in experiment [6] (setting [7]), 72% (active); in experiment [6] (setting [8]), 99% (active); in experiment [6] (at 50.0 µM), 90.5% (active).

For the compound `Cc1onc(-c2ccccc2)c1C(=O)N/N=C/c1cc(Cl)cc(Cl)c1O`, the growth inhibition is 92% (active) in experiment [1] (setting [7]); 95% (active) in experiment [1] (setting [8]); 80.6% (active) in experiment [1] (at 50.0 µM); 96% (active) in experiment [2] (setting [7]); 96% (active) in experiment [2] (setting [8]); 88.5% (active) in experiment [2] (at 50.0 µM). Besides, the growth inhibition was 93% (active) in experiment [3] (setting [7]); 98% (active) in experiment [3] (setting [8]); 90.8% (active) in experiment [3] (at 50.0 µM); 87% (active) in experiment [4] (setting [7]); 96% (active) in experiment [4] (setting [8]); 84.5% (active) in experiment [4] (at 50.0 µM). Moreover, the growth inhibition was 94% (active) in experiment [5] (setting [7]); 63% in experiment [5] (setting [8]); 87.8% (active) in experiment [5] (at 50.0 µM); 96% (active) in experiment [6] (setting [7]); 94% (active) in experiment [6] (setting [8]); 85.2% (active) in experiment [6] (at 50.0 µM).

Regarding `O=C(CCl)N1c2ccccc2Sc2c1ccc1ccccc21`, the growth inhibition in experiment [1] (setting [7]) was 25%; in experiment [1] (setting [8]), 90% (active); in experiment [1] (at 50.0 µM), 82.7% (active); in experiment [2] (setting [7]), 39%; in experiment [2] (setting [8]) it was 90% (active); in experiment [2] (at 50.0 µM), 63.9%. Also, the growth inhibition in experiment [3] (setting [7]) is 47%; in experiment [3] (setting [8]) it was 94% (active); in experiment [3] (at 50.0 µM) it was 90.6% (active); in experiment [4] (setting [7]), 20%; in experiment [4] (setting [8]), 69%; in experiment [4] (at 50.0 µM), 19.8%. Besides, the growth inhibition is 56% in experiment [5] (setting [7]); 91% (active) in experiment [5] (setting [8]); 72.2% (active) in experiment [5] (at 50.0 µM); 46% in experiment [6] (setting [7]); 90% (active) in experiment [6] (setting [8]); 83.4% (active) in experiment [6] (at 50.0 µM).

Take `COc1cc(N(CCC#N)CCC#N)ccc1/C(N=Nc1ccc([N+](=O)[O-])cc1)=N/NC(=O)c1cc(Br)ccc1O`: the growth inhibition in experiment [1] (setting [7]) is 6%; in experiment [1] (setting [8]), 27%; in experiment [1] (at 50.0 µM), 63%; in experiment [2] (setting [7]), 14%; in experiment [2] (setting [8]), 42%; in experiment [2] (at 50.0 µM) it was 44.6%. The growth inhibition in experiment [3] (setting [7]) was -6%; in experiment [3] (setting [8]), 35%; in experiment [3] (at 50.0 µM) it was 40.6%; in experiment [4] (setting [7]) it was 10%; in experiment [4] (setting [8]), 11%; in experiment [4] (at 50.0 µM) it was 55.1%. Besides, the growth inhibition in experiment [5] (setting [7]) is 8%; in experiment [5] (setting [8]) it was 48%; in experiment [5] (at 50.0 µM) it was 51%; in experiment [6] (setting [7]) it was 15%; in experiment [6] (setting [8]) it was 37%; in experiment [6] (at 50.0 µM) it was 46.1%.

On to `CCOc1ccc(Nc2nc3c(s2)C(=O)c2ccccc2C3=O)cc1`, for which the growth inhibition was 78% (active) in experiment [1] (setting [7]); 99% (active) in experiment [1] (setting [8]); 90.7% (active) in experiment [1] (at 50.0 µM); 99% (active) in experiment [2] (setting [7]); 99% (active) in experiment [2] (setting [8]); 92.1% (active) in experiment [2] (at 50.0 µM). Moreover, the growth inhibition in experiment [3] (setting [7]) was 90% (active); in experiment [3] (setting [8]), 99% (active); in experiment [3] (at 50.0 µM), 92.7% (active); in experiment [4] (setting [7]), 58%; in experiment [4] (setting [8]), 98% (active); in experiment [4] (at 50.0 µM), 90.8% (active). Besides, the growth inhibition was 98% (active) in experiment [5] (setting [7]); 99% (active) in experiment [5] (setting [8]); 92.5% (active) in experiment [5] (at 50.0 µM); 89% (active) in experiment [6] (setting [7]); 98% (active) in experiment [6] (setting [8]); 91.8% (active) in experiment [6] (at 50.0 µM).
